According to PubChem BioAssay:
A number with no mark means an inactive call. Entries that show only a call come without a potency. For some of these results: Potency and affinity values are given separately. The source made the active and inactive calls. Unless noted, the rule behind the calls is not given here.

Experiments:
[1] = antimalarial activity against Dd2 strain (AID 2302;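 active = growth inhibition above 50% at the single 2 µM test dose, taken to imply half-maximal potency below 2 µM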); details: P. falciparum Dd2 in RBCs, LDH growth readout, 72 h; at 2 µM; active compounds read high
[2] = human hepatoma cell viability loss – ATP luminescence, cytotoxicity control for P. falciparum antimalarial project, primary screen (AID 2303;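 active = inhibition above 50%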); details: HepG2 viability, 24-48 h, at 10 µM, active compounds read high
[3] = biological target: L-lactate dehydrogenase (Plasmodium falciparum (isolate CDC / Honduras)) (UniProt Q27743); assay: PfLDH activity inhibition – cell lysate, 3D7 strain, counter-screen for P. falciparum growth inhibition project (AID 2304); details: P. falciparum 3D7 crude extract, LDH APAD/NBT absorbance; at 2 µM; active compounds read high
Sequence of L-lactate dehydrogenase (Plasmodium falciparum (isolate CDC / Honduras)) (Q27743 whole entry, looked up): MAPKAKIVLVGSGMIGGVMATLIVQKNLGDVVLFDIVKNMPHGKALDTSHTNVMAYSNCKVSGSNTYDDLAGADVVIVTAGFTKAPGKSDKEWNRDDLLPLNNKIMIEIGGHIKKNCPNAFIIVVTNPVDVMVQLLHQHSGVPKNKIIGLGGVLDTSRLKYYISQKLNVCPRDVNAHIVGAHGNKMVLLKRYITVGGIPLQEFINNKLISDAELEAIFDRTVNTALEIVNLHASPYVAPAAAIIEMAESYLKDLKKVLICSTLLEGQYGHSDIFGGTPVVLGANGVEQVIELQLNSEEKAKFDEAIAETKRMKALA

[4] = inhibition of 3D7 malaria parasite growth – strain 3D7 (AID 2306); details: P. falciparum 3D7 erythrocytic growth, LDH absorbance, 72 h; at 2 µM; active compounds read high
[5] = biological target: Calcium-dependent protein kinase 1 (Plasmodium falciparum (isolate 3D7)) (UniProt P62344); assay: PfCDPK1 kinase inhibitors, biochemical, TCAMS library (AID 1159585; cut-off not given, nearly all actives have IC50 up to about 0.98 µM;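 note: inhibitors leave more ATP so luminescence rises with inhibition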); details: recombinant PfCDPK1, Kinase-Glo ATP depletion luminescence
Sequence of Calcium-dependent protein kinase 1 (Plasmodium falciparum (isolate 3D7)) (P62344 whole entry, looked up): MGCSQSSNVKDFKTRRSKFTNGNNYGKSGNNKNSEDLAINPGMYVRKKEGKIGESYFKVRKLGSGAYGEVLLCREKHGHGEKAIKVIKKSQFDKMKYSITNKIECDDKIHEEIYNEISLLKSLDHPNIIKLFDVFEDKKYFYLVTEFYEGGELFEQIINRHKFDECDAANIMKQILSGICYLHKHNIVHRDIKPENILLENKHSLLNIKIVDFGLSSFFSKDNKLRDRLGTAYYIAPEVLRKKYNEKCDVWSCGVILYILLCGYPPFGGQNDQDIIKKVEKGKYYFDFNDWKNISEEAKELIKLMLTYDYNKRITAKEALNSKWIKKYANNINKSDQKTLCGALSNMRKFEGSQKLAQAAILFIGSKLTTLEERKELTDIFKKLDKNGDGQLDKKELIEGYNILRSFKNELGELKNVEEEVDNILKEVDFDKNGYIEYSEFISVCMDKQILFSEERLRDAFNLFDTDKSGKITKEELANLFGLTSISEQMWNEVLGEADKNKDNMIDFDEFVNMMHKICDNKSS

[6] = biological target: Plasmodium falciparum protein kinase 6 (PK6, PF3D7_1337100) (UniProt Q8IDW1); assay: PfPK6 kinase inhibitors, biochemical, TCAMS library (AID 1159586); details: recombinant PfPK6, Kinase-Glo ATP depletion luminescence
Sequence of Plasmodium falciparum protein kinase 6 (PK6, PF3D7_1337100) (Q8IDW1 1-305): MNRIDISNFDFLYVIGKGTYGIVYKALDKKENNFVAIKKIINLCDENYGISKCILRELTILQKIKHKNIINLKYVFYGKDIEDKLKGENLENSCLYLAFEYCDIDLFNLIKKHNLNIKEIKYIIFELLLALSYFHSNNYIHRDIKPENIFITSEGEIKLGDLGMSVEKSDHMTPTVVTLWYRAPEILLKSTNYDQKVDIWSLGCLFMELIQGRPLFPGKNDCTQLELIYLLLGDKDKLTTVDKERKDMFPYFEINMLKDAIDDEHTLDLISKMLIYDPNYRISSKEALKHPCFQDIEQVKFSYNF

[7] = biological target: Protein kinase 7 (PK7), Plasmodium falciparum 3D7 (PF3D7_0213400) (UniProt Q7YTF7); assay: inhibition of Plasmodium PK7 catalytic activity – biochemical, TCAMS antimalarial set, Kinase-Glo luminescence (AID 1159587); details: recombinant PfPK7, Kinase-Glo ATP depletion luminescence
Sequence of Protein kinase 7 (PK7), Plasmodium falciparum 3D7 (PF3D7_0213400) (Q7YTF7 1-343): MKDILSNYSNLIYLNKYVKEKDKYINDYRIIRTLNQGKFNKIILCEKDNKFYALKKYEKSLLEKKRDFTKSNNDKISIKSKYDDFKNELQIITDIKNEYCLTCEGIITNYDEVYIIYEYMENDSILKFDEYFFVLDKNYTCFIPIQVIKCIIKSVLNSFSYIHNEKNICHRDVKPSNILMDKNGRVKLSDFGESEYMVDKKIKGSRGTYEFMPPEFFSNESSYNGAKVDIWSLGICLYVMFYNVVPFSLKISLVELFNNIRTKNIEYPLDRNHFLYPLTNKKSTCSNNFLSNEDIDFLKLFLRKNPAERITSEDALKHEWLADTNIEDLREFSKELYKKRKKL

[8] = biological target: Calcium-dependent protein kinase 4 (Plasmodium falciparum (isolate 3D7)) (UniProt Q8IBS5); assay: PfCDPK4 kinase inhibitors, biochemical, TCAMS library (AID 1159588; cut-off not given, nearly all actives have IC50 up to about 0.91 µM); details: recombinant PfCDPK4, Kinase-Glo ATP depletion luminescence
Sequence of Calcium-dependent protein kinase 4 (Plasmodium falciparum (isolate 3D7)) (Q8IBS5 whole entry, looked up): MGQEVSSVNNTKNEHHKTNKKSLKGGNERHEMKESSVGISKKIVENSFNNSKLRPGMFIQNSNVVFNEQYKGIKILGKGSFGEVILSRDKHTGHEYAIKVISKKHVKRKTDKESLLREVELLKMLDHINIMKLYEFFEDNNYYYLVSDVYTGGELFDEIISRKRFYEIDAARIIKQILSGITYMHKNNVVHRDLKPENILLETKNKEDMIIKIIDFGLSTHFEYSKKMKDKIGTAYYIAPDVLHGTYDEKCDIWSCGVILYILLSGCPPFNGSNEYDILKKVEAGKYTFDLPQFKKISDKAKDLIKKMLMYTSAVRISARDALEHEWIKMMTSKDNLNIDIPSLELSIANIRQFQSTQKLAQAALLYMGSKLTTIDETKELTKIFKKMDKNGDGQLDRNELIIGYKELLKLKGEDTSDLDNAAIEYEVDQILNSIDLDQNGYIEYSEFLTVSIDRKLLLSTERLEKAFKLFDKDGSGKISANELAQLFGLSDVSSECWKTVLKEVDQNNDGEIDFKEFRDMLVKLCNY

SMILES | growth inhibition [1] | inhibition [2] | inhibition [3] | growth inhibition [4] | outcome [5] | outcome [6] | outcome [7] | outcome [8]
COC(=O)c1ccc(C(=O)NCCCCN2CCC(c3ccc4c(c3OC)CCCC4)CC2)cc1-c1ccc(C(F)(F)F)cc1 | 19% | 24% | 2% | 93% (active) | inactive | inactive | inactive | inactive
Fc1ccc2nccc(NN=Cc3ccccc3Cl)c2c1 | 39% | 3% | 0% | 100% (active) | inactive | inactive | inactive | inactive
CC(C)(C)c1cc(CN2CCN(Cc3ccccc3)CC2)cc(C(C)(C)C)c1O | 0% | 9% | 0% | 97% (active) | inactive | inactive | inactive | inactive
CC(C)(C)c1ccc(CNC(=O)/C=C/c2ccc(-c3nc4ccc(C(C)(C)C)cc4[nH]3)cc2)cc1 | 66% (active) | 35% | -2% | 100% (active) | inactive | inactive | inactive | inactive
COc1cc(C(C)C)ccc1N1CCN(CCCCNC(=O)c2ccc(NC(=O)c3ccc(Cl)cc3)cc2)CC1 | 81% (active) | 25% | 3% | 98% (active) | inactive | inactive | inactive | inactive
O=C(Cc1cnc[nH]1)Nc1ccc(-c2ccc(-c3nc4ccc(C(F)(F)F)cc4[nH]3)s2)cc1 | 99% (active) | 48% | 0% | 101% (active) | inactive | inactive | inactive | inactive
CC1CCC(NC(=O)c2nn(-c3ccc(Cl)cc3)c(=O)c3ccccc23)CC1 (centres undefined) | 67% (active) | 3% | -3% | 91% (active) | inactive | inactive | inactive | inactive
CS(=O)(=O)c1cccc(-c2ccc3oc(C(N)=O)c(NC(=O)c4cccs4)c3c2)c1 | 77% (active) | 11% | -8% | 86% (active) | inactive | inactive | inactive | inactive
Fc1ccc2[nH]c(-c3ccccc3)nc2c1CN1CCC(N2CCCC2)CC1 | 30% | 2% | -2% | 100% (active) | inactive | inactive | inactive | inactive
O=S(=O)(Nc1ccc(CCN2CCC(N3CCCCC3)CC2)cc1)c1cccc2cccnc12 | 45% | 14% | -3% | 101% (active) | inactive | inactive | inactive | inactive
O=C(N1CCN(c2ccnc3cc4c(cc23)N(Cc2ccccc2)CC4)CC1)C(F)(F)F | 100% (active) | 8% | 3% | 100% (active) | inactive | inactive | inactive | inactive
CCN(CC)CCCNCc1ccc(-c2ccc(C(F)(F)F)cc2)cc1 | 35% | 53% (active) | -4% | 95% (active) | inactive | inactive | inactive | inactive
COc1ccc2nccc([C@@H](O)CN3CCC(NCc4cc5ccccc5s4)CC3)c2c1 | 53% (active) | 8% | 3% | 97% (active) | inactive | inactive | inactive | inactive
CN1CCCC(OC(=O)c2ccccc2)C1 (centres undefined) | -2% | 4% | -5% | 100% (active) | inactive | inactive | inactive | inactive
COc1cccc(C(=O)NCc2cccs2)c1OCc1ccccc1 | -1% | -12% | 5% | 96% (active) | inactive | inactive | inactive | inactive
Cc1cc(N(C)C2CCN(C)C2)nc(Nc2ccc(Cl)cc2)n1 (centres undefined) | 88% (active) | 8% | 0% | 100% (active) | inactive | inactive | inactive | inactive
CCC(C)(C)c1ccc2nc(N)nc(N)c2c1C | 82% (active) | 62% (active) | 1% | 91% (active) | inactive | inactive | inactive | inactive
COc1ccc(Nc2ncc3c(-c4cccc(NC(=O)Cc5ccncc5)c4)c[nH]c3n2)cc1OC | 87% (active) | 23% | 1% | 99% (active) | inactive | inactive | inactive | inactive
CCCc1cc(NCc2ccncc2)nc(Nc2ccc(F)cc2)n1 | 6% | 9% | -7% | 90% (active) | inactive | inactive | inactive | inactive

SMILES | growth inhibition [1] | inhibition [2] | inhibition [3] | growth inhibition [4] | outcome [5] | outcome [6] | outcome [7] | outcome [8]
Cc1ccc(-n2cc(CNCCc3ncc(C)[nH]3)c(-c3ccc(F)cc3)n2)cc1 | 12% | 15% | -2% | 86% (active) | inactive | inactive | inactive | inactive
Cc1ccc(-c2cccc3c(NC(=O)Nc4ccc5nccc(N6CCN(C)CC6)c5c4)cccc23)cn1 | 89% (active) | 6% | -7% | 90% (active) | inactive | inactive | inactive | inactive
CCCc1ccc(NC(=O)c2ccc(CN3CCCN(Cc4cccc(O)c4)CC3)cc2)cc1 | 63% (active) | 51% (active) | -1% | 101% (active) | inactive | inactive | inactive | inactive
CCN(CC)CCCC(C)Nc1c2ccccc2nc2c1ccc1ccccc12 (centres undefined) | 34% | 18% | 3% | 96% (active) | inactive | inactive | inactive | inactive
CS(=O)(=O)c1ccc(CCNCc2ccc(-c3ccc(CN(C(=O)c4ccco4)C4CCN(Cc5ccccc5)CC4)cc3)nc2)cc1 | 38% | 13% | -1% | 85% (active) | inactive | inactive | inactive | inactive
CCCCC(=O)NC(c1cccs1)c1cc(Cl)c2cccnc2c1O (centres undefined) | 90% (active) | 50% (active) | 1% | 93% (active) | inactive | inactive | inactive | inactive
O=C(c1cccc(-c2cccc(-c3nc4ccc(C(F)(F)F)cc4[nH]3)c2)c1)N1CCCCC1CN1CCC(O)C1 (centres undefined) | 101% (active) | 51% (active) | 0% | 91% (active) | inactive | inactive | inactive | inactive
COc1ccccc1-n1ccnc1SCC(=O)Nc1cccc(C(F)(F)F)c1 | 96% (active) | 1% | -2% | 95% (active) | inactive | inactive | inactive | inactive
CCOc1c(Cl)cc(Cl)cc1CNCCCNc1nc2ccccc2[nH]1 | 1% | 18% | -7% | 94% (active) | inactive | inactive | inactive | inactive
Cc1noc(-c2ccccc2)c1CN1CCCC2(CC(C(=O)NCc3cccc(F)c3F)=NO2)C1 (centres undefined) | 28% | -1% | -1% | 85% (active) | inactive | inactive | inactive | inactive
CCCc1cc(=O)oc2cc(OC)c(C(=O)CC(C)C)c(OC)c12 | 67% (active) | 3% | 2% | 81% (active) | inactive | inactive | inactive | inactive
Cc1ccc(CNC(=O)[C@H](Cc2ccccc2)Nc2cc(C)nc(NCC3CCCCC3)n2)cc1 | 89% (active) | -10% | 0% | 101% (active) | inactive | inactive | inactive | inactive
COc1ccc(CN2CCCN(Cc3ccc(C(=O)Nc4ccc(Cl)cc4)cc3)CC2)cc1 | 3% | 46% | 0% | 91% (active) | inactive | inactive | inactive | inactive
Nc1c2c(nc3ccc(NC(=O)c4ccccc4)cc13)CCCC2 | 8% | 0% | -8% | 99% (active) | inactive | inactive | inactive | inactive
OCC(CO)(CO)NCc1ccc2c3c(cccc13)-c1ccccc1-2 | 76% (active) | 73% (active) | 0% | 87% (active) | inactive | inactive | inactive | inactive
O=C(Nc1ccc(Cl)c(Cl)c1)Nc1ccc2nccc(N3CCN(Cc4ccccc4)CC3)c2c1 | 100% (active) | 31% | 1% | 101% (active) | inactive | inactive | inactive | inactive
COc1ccc2nc(C)cc(NN=Cc3ccc(Cl)cc3)c2c1 | 100% (active) | 2% | 3% | 100% (active) | inactive | inactive | inactive | inactive
CN(C)CCC1CCN(CCS(=O)(=O)c2cccc(Nc3ccc(-c4cccc(F)c4)cn3)c2)CC1 | 59% (active) | 94% (active) | 5% | 100% (active) | inactive | inactive | inactive | inactive
O=C(NCCN1CCCc2ccccc21)C1CCN(c2nc(-c3ccc(Cl)cc3)no2)CC1 | 62% (active) | 11% | -1% | 86% (active) | inactive | inactive | inactive | inactive
